From PubChem BioAssay (Tox21)
Records with an inconclusive call do not appear. A call without a number means that no potency is given here. A number with no mark means an inactive call. Active and inactive are the calls of the source. Unless noted, calls follow the shape of the dose curve; as a rule, active = well fitted curve in the direction sought with a large enough effect in the repeat runs; inconclusive = weak or mixed curves; inactive = no such curve, though single readings can be large; an effect the other way counts as inactive or inconclusive.

Tests used:
[1] = qHTS assay to identify small molecule antagonists of the thyroid receptor (TR) signaling pathway (AID 743065); also: nearly all actives have a fitted effect of over 55% in size; also: potency is read from the fitted curve at half-maximal effect
Method in brief: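 GH3.TRE-Luc rat pituitary cells (two TREs driving luciferase) were dosed with compound, then stimulated with 1 nM T3 (final) for 23.5 h at 37 C. ONE-Glo luminescence was the read-out, with CellTiter-Fluor fluorescence as the cytotoxicity counter-screen.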

[2] = tested on: thyroid hormone receptor (rat, GH3 cells); assay: qHTS assay to identify small molecule agonists of the thyroid receptor (TR) signaling pathway (AID 743066; calls by dose curve)
[3] = qHTS assay to identify small molecule antagonists of the estrogen receptor alpha (ER-alpha) signaling pathway - cell viability counter screen (AID 743074; calls by dose curve; also: nearly all actives have a fitted effect of over 45% in size)
[4] = qHTS assay to identify small molecule antagonists of the estrogen receptor alpha (ER-alpha) signaling pathway using the BG1 cell line - cell viability counter screen (AID 743081);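 also: compound given together with 17beta-estradiol as the ER stimulus; nearly all actives have a fitted effect of over 45% in size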
[5] = molecular target: Aromatase (Homo sapiens) (UniProt P11511); assay: qHTS assay to identify aromatase inhibitors (AID 743083); also: nearly all actives have a fitted effect of over 55% in size
[6] = molecular target: Estrogen receptor (Homo sapiens) (UniProt P03372); assay: qHTS assay to identify small molecule antagonists of the estrogen receptor alpha (ER-alpha) signaling pathway (AID 743069; active = well fitted curve in the direction sought with a large enough effect in the signal ratio in the repeat runs, not every such curve was filed as active; the % refers to the signal ratio)
Method in brief: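 In this cell-based reporter format, GripTite HEK293 cells harbouring ER-alpha-UAS-bla were grown overnight with 2% charcoal-stripped FBS, dosed with DMSO-dissolved compounds, then challenged with 17beta-estradiol. After 18 hr at 37C, beta-lactamase activity was detected by FRET fluorescence.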

[7] = molecular target: Estrogen receptor (Homo sapiens) (UniProt P03372); assay: qHTS assay to identify small molecule agonists of the estrogen receptor alpha (ER-alpha) signaling pathway (AID 743075; calls by dose curve)
[8] = molecular target: Estrogen receptor (Homo sapiens) (UniProt P03372); assay: qHTS assay to identify small molecule agonists of the estrogen receptor alpha (ER-alpha) signaling pathway using the BG1 cell line (AID 743079); conditions: BG1Luc4E2 cells, ERE-luciferase agonist, 22 h; also: nearly all actives have a fitted effect of over 20% in size
[9] = qHTS assay to identify small molecule antagonists of the estrogen receptor alpha (ER-alpha) signaling pathway using the BG1 cell line (AID 743080; calls by dose curve;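 also: BG1 cells stimulated with 17beta-estradiol alongside compound; nearly all actives have a fitted effect of over 25% in size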)
Method in brief: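 BG1-Luc-4E2 cells (endogenous full-length ER-alpha, stable 4×ERE-luciferase) were starved 5 days in phenol-red-free medium with 10% charcoal-stripped FBS, plated 24 h, then given compound plus 17beta-estradiol for 21.5 h at 37 C; ONE-Glo luminescence read after 30 min.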

Chain of Aromatase (Homo sapiens) (P11511 whole entry, looked up): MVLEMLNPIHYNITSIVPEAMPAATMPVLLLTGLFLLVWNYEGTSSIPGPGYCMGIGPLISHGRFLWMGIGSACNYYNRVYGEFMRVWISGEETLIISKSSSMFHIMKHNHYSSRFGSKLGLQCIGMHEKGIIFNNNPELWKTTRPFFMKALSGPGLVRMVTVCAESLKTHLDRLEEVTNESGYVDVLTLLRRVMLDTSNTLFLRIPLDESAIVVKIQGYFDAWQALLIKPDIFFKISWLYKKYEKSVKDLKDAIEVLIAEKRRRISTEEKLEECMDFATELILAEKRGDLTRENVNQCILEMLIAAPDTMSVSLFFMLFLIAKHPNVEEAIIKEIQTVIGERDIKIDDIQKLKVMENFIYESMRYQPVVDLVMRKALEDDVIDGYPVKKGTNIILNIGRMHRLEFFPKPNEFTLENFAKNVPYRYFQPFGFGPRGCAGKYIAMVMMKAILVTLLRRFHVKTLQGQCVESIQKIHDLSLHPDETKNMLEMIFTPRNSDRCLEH
Chain of Estrogen receptor (Homo sapiens) (P03372 whole entry, looked up): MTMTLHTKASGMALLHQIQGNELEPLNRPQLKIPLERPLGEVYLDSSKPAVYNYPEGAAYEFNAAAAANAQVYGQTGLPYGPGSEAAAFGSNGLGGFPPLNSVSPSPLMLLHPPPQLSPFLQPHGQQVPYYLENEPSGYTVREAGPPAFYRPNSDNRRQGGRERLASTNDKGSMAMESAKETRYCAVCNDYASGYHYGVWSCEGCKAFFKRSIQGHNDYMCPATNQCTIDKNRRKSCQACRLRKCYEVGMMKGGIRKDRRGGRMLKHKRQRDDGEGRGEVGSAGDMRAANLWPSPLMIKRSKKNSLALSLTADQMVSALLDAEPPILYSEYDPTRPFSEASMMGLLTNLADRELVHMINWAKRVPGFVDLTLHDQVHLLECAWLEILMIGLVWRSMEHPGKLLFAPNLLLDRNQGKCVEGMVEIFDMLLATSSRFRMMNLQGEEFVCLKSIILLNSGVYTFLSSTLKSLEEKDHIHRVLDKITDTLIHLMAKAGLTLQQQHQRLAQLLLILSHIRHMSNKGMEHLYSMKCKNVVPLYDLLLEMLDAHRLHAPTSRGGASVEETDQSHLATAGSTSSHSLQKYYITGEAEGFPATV

| SMILES | Potency [1] | Potency [2] | outcome [3] | Potency [4] | Potency [5] | Potency [6] | Potency [7] | activation ([8]; at 70.3 µM (top of the series)) [%] | Potency [9] | activation ([8]; at 95 µM (top of the series)) [%] |
| --- | --- | --- | --- | --- | --- | --- | --- | --- | --- | --- |
| O=C(Nc1ccccc1)N(Cc1ccc(Cl)cc1)C1CCCC1 | 21.7 µM (active) | inactive | inactive | inactive | inactive | – | – | – | – | – |
| c1cc[c]([Hg][c]2ccccc2)cc1 | – | inactive | inactive | inactive | inactive | inactive | inactive | – | – | – |
| COC(=O)C(C)Oc1ccc(Oc2ccc(Cl)cc2Cl)cc1 (stereo not drawn) | inactive | inactive | inactive | inactive | inactive | – | – | – | – | – |
| C=C(C)CN(CC)c1c([N+](=O)[O-])cc(C(F)(F)F)cc1[N+](=O)[O-] | inactive | inactive | inactive | inactive | inactive | inactive | inactive | 11.3 | – | – |
| N#CC(Cl)(Cl)Cl | inactive | inactive | inactive | inactive | inactive | inactive | inactive | -6.23 | inactive | – |
| O=C(NCO)NCO | inactive | inactive | inactive | inactive | inactive | inactive | inactive | – | inactive | 2.29 |
| CCCCC(=O)Cl | – | inactive | inactive | inactive | – | – | – | – | – | – |
| COc1cc(C[C@@H](C)N)c(OC)cc1C | 65.4 µM (active) | – | inactive | inactive | inactive | inactive | – | – | inactive | – |
| NC1=NC(=O)C(c2ccccc2)O1 (stereo not drawn) | inactive | inactive | inactive | inactive | – | – | – | – | – | – |
| NC(=S)C(N)=S | inactive | inactive | inactive | inactive | inactive | – | inactive | -1.3 | inactive | – |
| O=C(Oc1ccc(Br)cc1)N1CCN2CCC1CC2 | – | inactive | inactive | inactive | inactive | inactive | inactive | 1.03 | – | – |
| CC1(C(=O)Nc2ccc(O)c(Cl)c2Cl)CCCCC1 | – | inactive | inactive | inactive | – | – | – | – | – | – |
